DENV2 CPE = DENV2-induced cell death inhibition. CPE inhibition, % at 9.99 µM. DENV2-infected cells, cytopathic effect rescue, plate reader. 350,000 compounds, 1.7% hits; in the data active means CPE inhibition above about 20%, passing the limit was not always enough; inconclusive means no clear call, values can overlap the other calls; tested in BHK-21 cells;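 further: 0% = median of neutral control wells and 100% = median of positive control wells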
PDI inh = blocks human protein disulfide isomerase activity; P07237; PDI insulin aggregation turbidity, A650, 90 min; inhibition, % at 10 µM; 350,000 compounds, 0.052% hits; AID 588391;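 active means mean inhibition across replicates of 30% or more, whatever share of single replicates reach that level; inconclusive means mean inhibition below 30% while every single replicate reaches 30%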
Target sequence (P07237 whole entry, looked up): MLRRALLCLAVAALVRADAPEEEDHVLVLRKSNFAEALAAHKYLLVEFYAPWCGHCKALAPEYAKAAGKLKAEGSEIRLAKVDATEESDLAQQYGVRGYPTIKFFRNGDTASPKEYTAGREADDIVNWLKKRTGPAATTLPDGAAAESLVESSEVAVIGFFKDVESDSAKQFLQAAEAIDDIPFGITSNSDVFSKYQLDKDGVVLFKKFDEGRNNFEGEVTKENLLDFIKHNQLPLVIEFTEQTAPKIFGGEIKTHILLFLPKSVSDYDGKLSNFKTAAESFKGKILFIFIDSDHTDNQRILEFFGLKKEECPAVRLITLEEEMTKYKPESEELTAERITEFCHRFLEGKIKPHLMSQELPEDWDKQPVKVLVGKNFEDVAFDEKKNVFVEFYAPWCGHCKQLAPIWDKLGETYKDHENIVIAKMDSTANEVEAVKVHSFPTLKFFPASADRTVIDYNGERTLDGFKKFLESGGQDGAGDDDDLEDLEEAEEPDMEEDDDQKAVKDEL
ERAP1 HTS inh = blocks human ERAP1 aminopeptidase activity. 340,000 compounds, 0.15% hits. inhibition, % at 10.7 µM. recombinant ERAP1, Leu-AMC fluorescence, 60 min. AID 652197. Q9NZ08;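 active means mean replicate inhibition of at least 30%, or all replicates individually reaching that 30% level; inactive means mean below 30% and not every replicate reaching it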;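 further: 0% = neutral control wells and 100% = L-leucinethiol positive control wells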
MLL AF4-AF9 inh = MLL-AF4/AF9 protein interaction inhibition. P42568. AlphaScreen, biotin-AF4 peptide binding to FLAG-AF9. inhibition, % at 10 µM. 350,000 compounds, 0.47% hits. AID 651704;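 active means every replicate reaching a set inhibition limit, whatever the replicate mean, cut at about 25% in these data; inconclusive means mean inhibition reaches that limit but some replicates miss it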;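 further: 0% = plate neutral control median and 100% = total signal loss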
ERp5 inh = blocks human ERp5 reductase activity on insulin | inhibition, % at 9.99 µM | ERp5 insulin aggregation, absorbance 650 nm, 90 min | 350,000 compounds, 0.05% hits | AID 651711 | Q15084;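 active means mean replicate inhibition above about 25%, with every replicate also reaching it, limit read from the data, passing the limit was not always enough; inconclusive means only one of those two criteria met; inactive means neither criterion met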
* marks the source's active call; other numbers are inactive results; ? = inconclusive; . = no result shown. In the library only some 1.8% were active in any assay of this set; here they are far more common.

SMILES	DENV2 CPE	PDI inh	ERAP1 HTS inh	MLL AF4-AF9 inh	ERp5 inh
C[C@H]1CN([C@@H](C)CO)C(=O)c2cc(NS(C)(=O)=O)ccc2O[C@H]1CN(C)C(=O)Nc1ccc2c(c1)OCO2	-2	.	-1	-9	-4
CO[C@H]1CN(C)C(=O)c2ccc(NC(C)=O)cc2OC[C@@H](C)N(C(=O)C2CCCCC2)C[C@H]1C	-3	.	3	1	8
CCN(CC)C(=O)[C@H]1CC(CC(=O)NC/C=C(\C)CCC=C(C)C)C(=O)N2CCc3c([nH]c4ccc(OC)cc34)[C@]12C (stereo partly specified)	40*	6	-6	2	0
COc1ccc(/C=C2\SC(=S)N(CCCC(=O)N3CCN(C)CC3)C2=O)cc1	4	27	12	21	0
O=[N+]([O-])c1ccc(CNc2ccc(F)cc2)s1	8	2	6	12	-1
C[C@@H]1CCCCO[C@@H](CN(C)Cc2ccc3c(c2)OCO3)[C@H](C)CN([C@H](C)CO)C(=O)c2cc(NC(=O)NC3CCCCC3)ccc2O1	?	.	4	7	1
OC[C@H]1[C@H](c2ccc(C#Cc3ccccc3)cc2)[C@@H]2CN(Cc3cncnc3)CCCCN12	0	.	.	.	11
CO[C@H]1CN(C)C(=O)c2cc(NC(C)=O)ccc2OC[C@@H](C)N(C(=O)C2CC2)C[C@@H]1C	5	.	2	-1	3
O=C(NCc1ccccc1)[C@@H]1[C@@H](CO)[C@@H]2Cn3c(cccc3=O)[C@H]1N2C(=O)CC1CC1	1	.	1	-1	5
O=C(C[C@@H]1C[C@@H]2c3cc(NS(=O)(=O)c4ccc(F)cc4)ccc3O[C@@H]2[C@@H](CO)O1)N1CCc2ccccc2C1	-6	.	-5	2	-2
CC1CCCC(C)N1CCCNC(=O)c1cc2c(s1)-c1ccccc1OC2 (stereo unspecified)	-6	-8	32*	4	0
CCOC(=O)[C@H]1[C@H]2COc3ccc(C)cc3[C@@H]2N2C(=O)c3ccc(Cl)cc3NC(=O)[C@@]12C	-4	-5	-2	3	-4
COc1cccc(-c2ccc3c(c2)[C@H]2[C@H](CCN2Cc2ccccc2OC)[C@H](CO)N3)c1	-24	.	0	6	5
COc1ccc(NC(=O)N(C)C[C@@H]2OCc3cnnn3CCCC(=O)N([C@@H](C)CO)C[C@@H]2C)c(OC)c1	2	.	-3	-1	-2
O=C(O)C[C@@H]1CC[C@H](NC(=O)c2ccncc2)[C@@H](CO)O1	12	.	0	-4	7
C[C@@H]1CCCCO[C@H](CN(C)C(=O)Nc2cccc3ccccc23)[C@@H](C)CN([C@H](C)CO)C(=O)c2cc(NC(=O)Nc3ccc(F)cc3)ccc2O1	-5	.	0	-2	1
COc1ccc(-n2cc(CNCc3cccnc3)c(-c3cccc(F)c3)n2)cc1	2	10	-1	0	2
CC(NCC(O)COCCC12CC3CC(CC(C3)C1)C2)c1ccccc1 (stereo unspecified)	-5	-13	3	9	-12
COc1ncc(C2=CC(=O)CC(C)(C)C2)cn1	31*	0	0	.	0
C[C@@H]1CN([C@@H](C)CO)C(=O)Cc2cc(NC(=O)C3CCCCC3)ccc2O[C@H]1CN(C)CC1CCCCC1	18	.	2	5	-4
COc1cccc(CN2CCC3(CC2)CN(C(=O)Nc2ccc(F)cc2)[C@H](CO)c2c3c3ccc(OC)cc3n2C)c1	8	.	.	36*	.
CCc1ccc(NC(=O)COc2ccc3c(c2)OCO3)cc1	47*	-2	0	1	1
O=C(Nc1ccc(SC(F)F)cc1)C1CC(=O)N(Cc2ccccc2)C1 (stereo unspecified)	22*	0	7	-1	-1
N#Cc1ccc(C(=O)Nc2cc(C3CC3)nn2-c2ccccc2)cc1	22*	-2	-1	.	0
COc1ccc2c3c(n(C)c2c1)[C@@H](CO)N(C(=O)C1CCCC1)CC31CCN(Cc2cccc(F)c2)CC1	-2	.	0	38*	-5
SMILES	DENV2 CPE	PDI inh	ERAP1 HTS inh	MLL AF4-AF9 inh	ERp5 inh
C[C@@H]1CN([C@@H](C)CO)C(=O)c2cccc(NC(=O)c3ccncc3)c2O[C@@H]1CN(C)C(=O)Nc1ccccc1	14	.	1	0	2
CN1C(=O)c2cc(NC(=O)c3ccc(F)cc3)ccc2OC[C@@H]2O[C@@H](CC(=O)NC3CCC3)CC[C@H]21	-1	.	2	-2	3
COc1ccc(C(Nc2cc(C)ccn2)c2ccc3ccc(C)nc3c2O)cc1 (stereo unspecified)	-1	-9	-3	22	-8
CCOC(=O)COc1ccc2c3c(c(=O)oc2c1C)CCC3	.	10	.	.	.
Cc1c(C(=O)OC(C)C)sc(N)c1C(=O)OC(C)C	48*	8	0	-2	2
COc1ccc(-c2cc(N3C(=O)Nc4ccccc4N3O)n[nH]2)cc1OC	38*	13	6	-6	5
Cc1noc(C)c1S(=O)(=O)N(C)C[C@@H]1OCCCC[C@H](C)Oc2ccc(NC(=O)NC(C)C)cc2C(=O)N([C@H](C)CO)C[C@H]1C	86*	.	2	0	-2
CC(Sc1nnnn1-c1ccc(O)cc1)C(=O)NC1CCCCC1C (stereo unspecified)	34*	10	-2	0	-15
C[C@@H]1CCCCO[C@@H](CN(C)Cc2ccc(Cl)c(Cl)c2)[C@H](C)CN([C@@H](C)CO)C(=O)c2cc(NS(=O)(=O)c3ccc(Cl)cc3)ccc2O1	-26	.	-4	0	-7
COC(=O)CCSCC(=O)Nc1nnc(C)s1	9	.	4	27*	-1
O=C(Nc1ccccc1)N1C[C@@H]2[C@H](c3ccccc31)[C@H](CO)N2Cc1ccccc1Cl	-1	.	3	-3	-3
CCOc1ccc(Nc2nc(N)nc(CSC(=S)N3CCN(c4ccccc4)CC3)n2)cc1	9	6	5	35*	0
CN1Cc2c(N3CCOCC3)nc3sc(C#N)c(N)c3c2CC1(C)C	-5	-3	0	5	-1
O=c1c(O[C@H]2O[C@@H](CO)[C@H](O)[C@@H](O)[C@@H]2O)c(-c2ccc(O)cc2)oc2cc(O)cc(O)c12	-43	63*	.	-4	4
CCOc1ccc(NC(=O)Nc2cc(C(C)C)c(O)cc2C)cc1	0	-1	.	-3	-6
C[C@@H]1CN([C@@H](C)CO)C(=O)c2cc(N(C)C)ccc2O[C@@H]1CN(C)Cc1ccc(Cl)c(Cl)c1	2	.	0	33*	0
COc1ccc(S(=O)(=O)N(C)C[C@H]2OCCCC[C@@H](C)Oc3ccc(NS(=O)(=O)c4cccs4)cc3C(=O)N([C@@H](C)CO)C[C@H]2C)cc1	23*	.	2	3	-4
Oc1ccc(CN2CCN(Cc3ccccc3)CC2)c2cccnc12	.	2	.	.	.
CC1=CC(C)(C)N2C(=O)C(=O)c3cc(OC(=O)c4ccco4)cc1c32	-5	-9	1	31*	0
CCN(CC)CCCNC(=O)c1cc(-c2ccccc2)c(N2CCCCC2)s1	-5	-3	7	29*	2

Source: PubChem BioAssay (Broad Institute)
